SMILES strings stand for the structures. Inconclusive results are not listed. Activity calls are given as the source filed them. How the source made its calls, unless noted: active means hit-call score of the fitted dose curve at least 0.9, where 1 is the maximum; inactive means score below 0.9.

Usually AC50 stands for the concentration giving half of the maximal activity seen.

The target in assay [1] is human Peroxisome Proliferator-activated Receptor delta (PPARd), PPARD (gene 5467) (UniProt Q03181). In words: ATG_PPARd_TRANS: Attagene TRANS-FACTORIAL HepG2 Assay for human Peroxisome Proliferator-activated Receptor delta (PPARd) (AID 2283002; active means hit-call score of the fitted dose curve at least 0.9, where 1 is the maximum). Put shortly: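 Measured quantity: GAL4-UAS reporter transcript induction in HepG2 after 24 h chemical dosing, with NR-Gal4 chimeras supplied by transient transfection. Detection by RT-PCR and capillary electrophoresis; upward fit against DMSO.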

Read-out in assay [2]: Intercellular Adhesion Molecule 1 (ICAM1), ICAM1 (gene 3383)
In words: BSK_3C_ICAM1: BioMAP Diversity Plus: 3C Assay for Intercellular Adhesion Molecule 1 (ICAM1) Biomarker Activity (AID 2283003). The note with it: primary human endothelial cells (HUVEC); actives raise or lower the signal. Put shortly:
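ELISA readout of ICAM1 in human umbilical vein endothelial cells in the 3C system, taken 24 h post-dose. Gain or loss of signal versus DMSO was fitted in both directions, with SRB total-protein staining run in parallel.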

Assay [3] is described as follows: BSK_3C_Proliferation: Cell Proliferation Assessment in the BioMAP Diversity Plus: 3C Assay (AID 2283006).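 On AC50: potency may reflect either rise or fall in cell number versus DMSO.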 The note with it: primary human endothelial cells (HUVEC). Put shortly:
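Proliferation as total protein: sulforhodamine B (0.1%) stain of TCA-fixed subconfluent human umbilical vein endothelial cells, absorbance 560 nm, 48 h after dosing. Activity fitted in both directions against DMSO baseline.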

Assay [4] deals with Peroxisome proliferator-activated receptor gamma (Homo sapiens) (UniProt P37231). The assay can be described thus: ATG_PPARg_TRANS: Attagene TRANS-FACTORIAL HepG2 Assay for human Peroxisome Proliferator-activated Receptor-gamma (PPARg) (AID 2283007; active means hit-call score of the fitted dose curve at least 0.9, where 1 is the maximum). Put shortly: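 After 24 h of chemical exposure, transfected HepG2 cells carrying PPARγ-Gal4 chimera reporter constructs are lysed for RNA. Reporter transcripts are measured by RT-PCR and capillary electrophoresis with fluorescent labelling, and gain of signal is fitted versus DMSO.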

Assay [5] deals with Nuclear receptor subfamily 1 group I member 2 (Homo sapiens) (UniProt O75469). The assay can be described thus: ATG_PXR_TRANS: Attagene TRANS-FACTORIAL HepG2 Assay for human Pregnane X Receptor (PXR) (AID 2283008; active means hit-call score of the fitted dose curve at least 0.9, where 1 is the maximum). Put shortly:
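HepG2 transfected (FuGene 6) with GAL4-UAS reporter units + PXR-Gal4 chimera; dosed 24 h. Total RNA → oligo(dT) RT → PCR → 6-FAM primer extension → HpaI cut → CE. Gain-of-signal vs DMSO.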

The target in assay [6] is Retinoic acid receptor RXR-alpha (Homo sapiens) (UniProt P19793). In words: ATG_RXRa_TRANS: Attagene TRANS-FACTORIAL HepG2 Assay for human Retinoid X Receptor alpha (RXRa) (AID 2283012; active means hit-call score of the fitted dose curve at least 0.9, where 1 is the maximum). Put shortly: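 TRANS format reporting activity of exogenous RXRa-Gal4 chimera in transiently transfected HepG2, 24 h exposure. Reporter transcripts quantified by RT-PCR with capillary electrophoresis, with gain of signal scored relative to DMSO.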

Read-out in assay [7]: E-selectin (Homo sapiens) (UniProt P16581)
The assay can be described thus: BSK_3C_Eselectin: BioMAP Diversity Plus: 3C Assay for Eselectin Biomarker Activity (AID 2283015).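 On outcome: cell surface E-selectin protein quantified by ELISA 24 h after dosing.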 As to conditions: primary human endothelial cells (HUVEC); actives raise or lower the signal. Put shortly:
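Primary human umbilical vein endothelial cells (3C system), read 24 h after compound addition; E-selectin measured by ELISA. Bidirectional curve fitting against DMSO baseline; cytotoxicity by parallel SRB total-protein staining.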

Read-out in assay [8]: Interleukin-1 alpha (IL1a), IL1A (gene 3552)
The assay can be described thus: BSK_BE3C_IL1a: BioMAP Diversity Plus: BE3C Assay for Interleukin-1 alpha (IL1a) Biomarker Activity (AID 2283016). As to conditions: primary human bronchial epithelial cells; actives raise or lower the signal. Put shortly: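 IL-1a measured by ELISA after 24 h treatment of human primary bronchial epithelial cells, with gain or loss of signal fitted versus DMSO. Parallel cultures stained with SRB gauge overt cytotoxicity.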

Read-out in assay [9]: Monocyte Chemoattractant Protein-1 (MCP1), CCL2 (gene 6347)
The assay can be described thus: BSK_3C_MCP1: BioMAP Diversity Plus: 3C Assay for Monocyte Chemoattractant Protein-1 (MCP1) Biomarker Activity (AID 2283017). The note with it: primary human endothelial cells (HUVEC); actives raise or lower the signal. Put shortly:
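Human umbilical vein endothelial cells (3C system) exposed to chemicals for 24 h; MCP-1 quantified by ELISA against the DMSO baseline with bidirectional fitting, and parallel SRB staining used to assess cytotoxicity.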

Read-out in assay [10]: Monocyte Chemoattractant Protein-1 (MCP1), CCL2 (gene 6347)
The assay can be described thus: BSK_4H_MCP1: BioMAP Diversity Plus: 4H Assay for Monocyte Chemoattractant Protein-1 (MCP1) Biomarker Activity (AID 2283018). The note with it: primary human endothelial cells (HUVEC); actives raise or lower the signal. Put shortly:
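ELISA of MCP-1 (CCL2) 24 h after chemical dosing of HUVEC in the BioMAP 4H system. Gain or loss versus DMSO fitted; parallel SRB staining (560 nm) tracked overt cytotoxicity.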

Read-out in assay [11]: Human Leukocyte Antigen - DR isotype (HLADR), HLA-DRA (gene 3122)
The assay can be described thus: BSK_3C_HLADR: BioMAP Diversity Plus: 3C Assay for Human Leukocyte Antigen - DR isotype (HLADR) Biomarker Activity (AID 2283019).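 On outcome: ELISA of cell-surface HLA-DR on HUVEC 24 h after dosing.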 The note with it: primary human endothelial cells (HUVEC); actives raise or lower the signal. Put shortly:
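HUVEC monoculture, HLA-DR measured by ELISA 24 h after chemical dosing. Fitted bidirectionally against DMSO baseline; parallel SRB staining assessed cytotoxicity, with 3C proliferation read by SRB at 48 h.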

Read-out in assay [12]: Interleukin-8 (IL8), CXCL8 (gene 3576)
The assay can be described thus: BSK_3C_IL8: BioMAP Diversity Plus: 3C Assay for Interleukin-8 (IL8) Biomarker Activity (AID 2283020). As to conditions: primary human endothelial cells (HUVEC); actives raise or lower the signal. Put shortly: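 IL-8 was measured by ELISA in HUVEC cultures 24 h after chemical dosing, with gain or loss of signal fitted relative to DMSO. Parallel SRB total-protein staining tracked overt cytotoxicity.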

Read-out in assay [13]: Monokine induced gamma interferon (MIG), CXCL9 (gene 4283)
In words: BSK_3C_MIG: BioMAP Diversity Plus: 3C Assay for Monokine induced gamma interferon (MIG) Biomarker Activity (AID 2283021).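 On AC50: MIG protein level measured by immunoassay in the treated endothelial cultures.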 The note with it: primary human endothelial cells (HUVEC); actives raise or lower the signal. Put shortly:
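ELISA measurement of MIG in human umbilical vein endothelial cells 24 h after treatment. Cytotoxicity tracked by SRB staining in parallel cultures; gain or loss of signal fitted relative to DMSO.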

Assay [14] deals with Retinoic acid receptor alpha (Homo sapiens) (UniProt P10276). In words: ATG_RARa_TRANS: Attagene TRANS-FACTORIAL HepG2 Assay for human Retinoic Acid Receptor alpha (RARa) (AID 2283005; active means hit-call score of the fitted dose curve at least 0.9, where 1 is the maximum). Put shortly: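 HepG2 cells transiently transfected with multiple reporter units expressing chimeric RARα-GAL4 fusion, with GAL4-UAS-driven reporters. After 24 h compound exposure, reporter mRNA induction quantified by RT-PCR and capillary electrophoresis with fluorescent labeling; gain-of-signal fitted relative to DMSO control.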

In assay [15] the target is human RAR-related Orphan Receptor beta (RORb), RORB (gene 6096) (UniProt Q92753). The assay can be described thus: ATG_RORb_TRANS: Attagene TRANS-FACTORIAL HepG2 Assay for human RAR-related Orphan Receptor beta (RORb) (AID 2283010; active means hit-call score of the fitted dose curve at least 0.9, where 1 is the maximum). Put shortly:
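Read-out is reporter mRNA induction, quantified by RT-PCR with fluorescent capillary electrophoresis, 24 h post-dose in transiently transfected HepG2 expressing exogenous NR-Gal4 chimera. Activity fitted upward versus DMSO.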

Assay [16] has as its target human Thyroid Receptor alpha (THRa1), THRA (gene 7067) (UniProt P10827). The assay can be described thus: ATG_THRa1_TRANS: Attagene TRANS-FACTORIAL HepG2 Assay for human Thyroid Receptor alpha (THRa1) (AID 2283014; active means hit-call score of the fitted dose curve at least 0.9, where 1 is the maximum). Put shortly: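 HepG2 cells transiently transfected with chimeric NR-Gal4 and GAL4-UAS reporter units, dosed 24 h. Reporter mRNA quantified by RT-PCR, fluorescent labeling, HpaI digestion and capillary electrophoresis; gain-of-signal fit versus DMSO.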

In assay [17] the target is human Peroxisome Proliferator-activated Receptor alpha (PPARa), PPARA (gene 5465) (UniProt Q07869). In words: ATG_PPARa_TRANS: Attagene TRANS-FACTORIAL HepG2 Assay for human Peroxisome Proliferator-activated Receptor alpha (PPARa) (AID 2283001; active means hit-call score of the fitted dose curve at least 0.9, where 1 is the maximum;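 further: potency for gain of reporter signal over DMSO so agonist or activator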). Put shortly: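 Cells (HepG2) are transfected with multiple reporter transcription units, exposed to chemical for 24 h, then total RNA is reverse-transcribed and amplified. Labelled products are quantified by capillary electrophoresis; induction is referenced to DMSO.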

The target in assay [18] is human Retinoid X Receptor beta (RXRb), RXRB (gene 6257) (UniProt P28702). In words: ATG_RXRb_TRANS: Attagene TRANS-FACTORIAL HepG2 Assay for human Retinoid X Receptor beta (RXRb) (AID 2283013; active means hit-call score of the fitted dose curve at least 0.9, where 1 is the maximum). Put shortly:
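Readout is reporter transcript induction after 24 h dosing. It is measured by RT-PCR of total RNA followed by fluorescent capillary electrophoresis. HepG2 liver cells carry transfected multiple reporter units driven by an exogenous RXRb-Gal4 fusion; activity is relative to DMSO.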

Peroxisome proliferator-activated receptor gamma (Homo sapiens), sequence (P37231 whole entry, looked up, the tested form may be a part): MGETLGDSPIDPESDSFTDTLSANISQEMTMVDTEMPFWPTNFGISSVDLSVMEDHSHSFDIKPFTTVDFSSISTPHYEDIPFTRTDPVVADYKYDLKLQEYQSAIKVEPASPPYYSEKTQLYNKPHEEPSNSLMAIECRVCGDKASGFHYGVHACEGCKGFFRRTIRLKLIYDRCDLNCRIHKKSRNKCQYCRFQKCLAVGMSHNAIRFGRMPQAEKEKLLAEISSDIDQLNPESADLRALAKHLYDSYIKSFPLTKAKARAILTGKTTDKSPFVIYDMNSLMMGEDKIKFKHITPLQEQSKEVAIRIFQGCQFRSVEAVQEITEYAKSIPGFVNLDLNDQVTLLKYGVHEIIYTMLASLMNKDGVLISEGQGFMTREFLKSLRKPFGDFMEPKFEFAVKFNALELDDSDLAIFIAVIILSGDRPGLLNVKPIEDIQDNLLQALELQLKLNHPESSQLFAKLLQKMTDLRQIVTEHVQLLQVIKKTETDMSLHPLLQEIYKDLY
human Peroxisome Proliferator-activated Receptor delta (PPARd), PPARD (gene 5467), sequence (Q03181 whole entry, looked up, the tested form may be a part): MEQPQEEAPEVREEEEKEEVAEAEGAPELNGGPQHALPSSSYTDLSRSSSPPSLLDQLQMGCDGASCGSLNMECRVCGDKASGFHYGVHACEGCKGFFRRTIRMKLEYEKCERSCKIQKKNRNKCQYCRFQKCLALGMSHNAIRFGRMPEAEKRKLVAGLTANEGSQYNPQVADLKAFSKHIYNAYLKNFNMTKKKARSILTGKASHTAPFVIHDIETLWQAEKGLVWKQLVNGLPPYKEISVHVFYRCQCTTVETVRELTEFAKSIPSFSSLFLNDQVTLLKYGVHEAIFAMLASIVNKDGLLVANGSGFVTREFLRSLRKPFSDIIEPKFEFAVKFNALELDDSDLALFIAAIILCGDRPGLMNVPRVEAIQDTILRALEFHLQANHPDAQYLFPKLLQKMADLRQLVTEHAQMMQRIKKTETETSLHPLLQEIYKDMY
E-selectin (Homo sapiens), sequence (P16581 whole entry, looked up): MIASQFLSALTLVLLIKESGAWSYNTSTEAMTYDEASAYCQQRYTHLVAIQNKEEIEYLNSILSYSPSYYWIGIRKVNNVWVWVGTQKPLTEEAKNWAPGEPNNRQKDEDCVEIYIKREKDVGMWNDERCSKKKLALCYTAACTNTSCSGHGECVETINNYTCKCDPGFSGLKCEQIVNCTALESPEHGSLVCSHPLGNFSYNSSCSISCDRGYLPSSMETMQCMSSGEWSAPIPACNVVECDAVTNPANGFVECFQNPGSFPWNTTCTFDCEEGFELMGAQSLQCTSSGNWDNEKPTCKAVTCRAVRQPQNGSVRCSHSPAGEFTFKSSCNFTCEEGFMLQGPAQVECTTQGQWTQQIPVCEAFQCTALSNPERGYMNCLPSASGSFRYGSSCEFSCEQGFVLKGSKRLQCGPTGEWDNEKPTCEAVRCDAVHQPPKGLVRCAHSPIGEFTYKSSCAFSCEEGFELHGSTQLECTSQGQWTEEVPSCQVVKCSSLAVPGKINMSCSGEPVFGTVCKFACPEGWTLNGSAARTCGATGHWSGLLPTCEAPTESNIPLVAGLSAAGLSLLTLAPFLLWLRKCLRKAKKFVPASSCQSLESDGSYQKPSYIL
Nuclear receptor subfamily 1 group I member 2 (Homo sapiens), sequence (O75469 whole entry, looked up, the tested form may be a part): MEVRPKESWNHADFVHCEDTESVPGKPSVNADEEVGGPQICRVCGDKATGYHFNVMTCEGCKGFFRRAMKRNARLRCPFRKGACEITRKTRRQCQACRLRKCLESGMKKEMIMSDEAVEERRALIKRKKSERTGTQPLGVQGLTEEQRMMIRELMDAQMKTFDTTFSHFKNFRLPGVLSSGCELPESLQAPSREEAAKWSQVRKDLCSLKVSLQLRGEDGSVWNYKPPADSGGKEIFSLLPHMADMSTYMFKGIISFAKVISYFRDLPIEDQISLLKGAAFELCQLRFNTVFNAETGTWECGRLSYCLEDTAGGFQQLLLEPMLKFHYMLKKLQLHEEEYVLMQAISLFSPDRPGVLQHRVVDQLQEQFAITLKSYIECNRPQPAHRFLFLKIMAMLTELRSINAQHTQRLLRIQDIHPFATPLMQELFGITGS
human Thyroid Receptor alpha (THRa1), THRA (gene 7067), sequence (P10827 whole entry, looked up, the tested form may be a part): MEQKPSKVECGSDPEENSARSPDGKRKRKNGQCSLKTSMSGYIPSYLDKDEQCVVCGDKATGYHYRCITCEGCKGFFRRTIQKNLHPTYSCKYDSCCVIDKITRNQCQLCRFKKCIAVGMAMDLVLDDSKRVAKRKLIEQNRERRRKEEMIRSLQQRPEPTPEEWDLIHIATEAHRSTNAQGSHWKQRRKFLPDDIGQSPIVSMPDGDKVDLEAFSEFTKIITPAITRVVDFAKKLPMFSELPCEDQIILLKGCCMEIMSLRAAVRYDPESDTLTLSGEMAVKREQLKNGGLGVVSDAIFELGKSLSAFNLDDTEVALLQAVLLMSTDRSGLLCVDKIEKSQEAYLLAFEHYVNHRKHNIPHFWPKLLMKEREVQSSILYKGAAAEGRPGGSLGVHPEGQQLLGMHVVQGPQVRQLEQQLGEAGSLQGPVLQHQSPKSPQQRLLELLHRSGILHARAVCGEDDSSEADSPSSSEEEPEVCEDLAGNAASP
human RAR-related Orphan Receptor beta (RORb), RORB (gene 6096), sequence (Q92753 whole entry, looked up, the tested form may be a part): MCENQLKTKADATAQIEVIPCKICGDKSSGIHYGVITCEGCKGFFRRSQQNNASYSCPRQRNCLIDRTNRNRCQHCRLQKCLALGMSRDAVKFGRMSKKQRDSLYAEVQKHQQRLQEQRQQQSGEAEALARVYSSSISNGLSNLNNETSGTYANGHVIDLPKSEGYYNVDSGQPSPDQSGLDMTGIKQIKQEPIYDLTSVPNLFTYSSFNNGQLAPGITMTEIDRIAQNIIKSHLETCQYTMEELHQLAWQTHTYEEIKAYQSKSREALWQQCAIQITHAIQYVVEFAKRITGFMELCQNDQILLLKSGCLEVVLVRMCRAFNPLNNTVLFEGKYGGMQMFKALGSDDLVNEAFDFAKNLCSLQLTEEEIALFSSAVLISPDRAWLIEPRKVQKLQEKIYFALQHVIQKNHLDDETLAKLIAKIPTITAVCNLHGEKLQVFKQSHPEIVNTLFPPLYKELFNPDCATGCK
Retinoic acid receptor alpha (Homo sapiens), sequence (P10276 whole entry, looked up, the tested form may be a part): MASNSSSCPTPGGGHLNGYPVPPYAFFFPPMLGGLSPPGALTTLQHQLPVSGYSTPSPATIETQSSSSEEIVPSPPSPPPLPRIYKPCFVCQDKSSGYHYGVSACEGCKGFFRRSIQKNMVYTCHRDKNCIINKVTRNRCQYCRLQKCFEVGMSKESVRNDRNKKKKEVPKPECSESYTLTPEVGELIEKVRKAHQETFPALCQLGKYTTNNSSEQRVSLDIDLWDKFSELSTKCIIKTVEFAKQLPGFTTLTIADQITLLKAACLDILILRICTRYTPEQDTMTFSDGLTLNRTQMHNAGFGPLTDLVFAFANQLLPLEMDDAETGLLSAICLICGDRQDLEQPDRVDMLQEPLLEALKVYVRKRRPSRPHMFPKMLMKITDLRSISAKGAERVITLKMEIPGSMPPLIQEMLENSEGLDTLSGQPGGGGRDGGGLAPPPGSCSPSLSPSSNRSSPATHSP
human Retinoid X Receptor beta (RXRb), RXRB (gene 6257), sequence (P28702 whole entry, looked up, the tested form may be a part): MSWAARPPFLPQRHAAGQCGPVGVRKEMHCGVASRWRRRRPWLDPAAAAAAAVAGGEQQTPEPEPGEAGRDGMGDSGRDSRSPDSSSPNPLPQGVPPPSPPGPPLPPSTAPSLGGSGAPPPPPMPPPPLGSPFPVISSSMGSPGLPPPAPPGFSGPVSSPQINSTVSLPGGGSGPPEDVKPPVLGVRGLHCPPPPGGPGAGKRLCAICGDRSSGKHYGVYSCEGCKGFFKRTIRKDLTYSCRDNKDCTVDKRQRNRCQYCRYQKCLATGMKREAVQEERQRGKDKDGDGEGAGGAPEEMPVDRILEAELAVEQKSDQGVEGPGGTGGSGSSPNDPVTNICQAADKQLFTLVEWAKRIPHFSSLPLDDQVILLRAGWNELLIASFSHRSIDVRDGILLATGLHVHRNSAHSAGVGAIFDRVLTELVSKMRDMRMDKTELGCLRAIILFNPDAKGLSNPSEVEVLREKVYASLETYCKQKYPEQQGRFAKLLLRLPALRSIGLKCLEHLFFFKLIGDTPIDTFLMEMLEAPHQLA
human Peroxisome Proliferator-activated Receptor alpha (PPARa), PPARA (gene 5465), sequence (Q07869 whole entry, looked up): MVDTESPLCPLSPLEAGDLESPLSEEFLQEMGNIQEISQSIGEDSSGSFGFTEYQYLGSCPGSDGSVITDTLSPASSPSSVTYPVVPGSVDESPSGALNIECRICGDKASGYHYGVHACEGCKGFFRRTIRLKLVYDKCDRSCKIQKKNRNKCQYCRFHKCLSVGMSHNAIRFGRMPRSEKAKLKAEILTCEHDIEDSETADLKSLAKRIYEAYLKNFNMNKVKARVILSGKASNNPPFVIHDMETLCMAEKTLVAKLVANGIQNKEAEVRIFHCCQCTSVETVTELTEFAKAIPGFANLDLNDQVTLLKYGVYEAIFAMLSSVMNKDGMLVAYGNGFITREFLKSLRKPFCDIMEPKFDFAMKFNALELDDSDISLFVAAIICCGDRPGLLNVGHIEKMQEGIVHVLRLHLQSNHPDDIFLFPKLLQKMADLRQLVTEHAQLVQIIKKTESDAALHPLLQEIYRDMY
Retinoic acid receptor RXR-alpha (Homo sapiens), sequence (P19793 whole entry, looked up, the tested form may be a part): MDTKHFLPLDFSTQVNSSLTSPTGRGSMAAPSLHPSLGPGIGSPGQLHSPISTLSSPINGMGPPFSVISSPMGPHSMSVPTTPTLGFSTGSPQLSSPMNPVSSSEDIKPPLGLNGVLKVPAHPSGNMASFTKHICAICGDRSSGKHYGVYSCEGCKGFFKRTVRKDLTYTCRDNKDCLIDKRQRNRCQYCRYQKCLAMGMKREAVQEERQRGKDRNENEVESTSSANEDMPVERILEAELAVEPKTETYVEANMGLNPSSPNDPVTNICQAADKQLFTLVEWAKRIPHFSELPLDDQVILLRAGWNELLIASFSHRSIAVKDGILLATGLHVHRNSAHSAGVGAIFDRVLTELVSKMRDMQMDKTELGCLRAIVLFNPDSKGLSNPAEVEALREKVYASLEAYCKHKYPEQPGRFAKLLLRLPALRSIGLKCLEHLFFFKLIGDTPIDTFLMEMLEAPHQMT

Regarding `CCN(Cc1cccnc1)C(=O)c1cccc(Cl)c1[C@]1(C)C(=O)N(Cc2ccc(OC)cc2OC)c2ccc(Cl)cc21`, the outcome in assay [1], in assay [2], in [4], in assay [6], in assay [8] and in [10] was inactive. For the same compound, in [13], the outcome was inactive. Besides, the AC50 is 5.12 µM (active) in [3]; 0.0262 µM (active) in assay [5]; 6.76 µM (active) in assay [7]; 6.68 µM (active) in assay [9]; 8.86 µM (active) in assay [11]; 5.8 µM (active) in assay [12].
`Cc1cc(F)ccc1-c1cc(N2CC[C@@H](O)[C@H]2CO)ncc1N(C)C(=O)C(C)(C)c1cc(C(F)(F)F)cc(C(F)(F)F)c1`: the compound was classed as inactive in assay [1] and in assay [4]. Further, the concentration at half-maximal activity (AC50) in assay [2] is 12.8 µM (active); in assay [3], 5.65 µM (active); in assay [5], 1.14 µM (active); in [7], 10.9 µM (active); in [8] it was 14.6 µM (active); in assay [9], 10 µM (active). In addition, the AC50 was 6.91 µM (active) in assay [10], 9.43 µM (active) in assay [11], 9.76 µM (active) in [12] and 12.9 µM (active) in [13].
As to `c1ccc2n[nH]nc2c1`, the outcome in [1], in [2], in [14], in assay [3], in assay [4] and in [5] was inactive. Besides, the result in assay [15], in assay [16], in assay [7], in assay [8], in assay [9] and in [10] was inactive. Besides, the outcome in assay [11], in [12] and in assay [13] was inactive.
In the case of `Cc1occc1C(=O)Nc1ccc(C(=O)N2CCC(F)(F)/C(=C\C(=O)N3CCC(N4CCCCC4)CC3)c3ccccc32)cc1`, the AC50 is 53 µM (active) in [17]; 59.6 µM (active) in [4]; 25.5 µM (active) in [5]; 55.2 µM (active) in assay [18]; 53.8 µM (active) in [16]. Also, the result in assay [2], in assay [3], in assay [7], in assay [8], in assay [9] and in [10] was inactive. The outcome in assay [11], in [12] and in assay [13] was inactive.
